Screening data deposited in PubChem by The Scripps Research Institute Molecular Screening Center.
Hits are enriched below; roughly 1.2% of the tested compounds scored in any of these assays.
ABHD5 PLIN5 PPI = ABHD5-PLIN5 interaction inhibitors, primary screen, cell lysate, split luciferase complementation, luminescence. Split G. princeps luciferase complementation, 4 h. inhibition, % at 4 µM. hit rate 0.78% among 360,000. AID 602281, 2012;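 active = inhibition above the mean inhibition across every tested compound plus 3 SD, cut at about 22% in these data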
TLR9-MyD88 block = inhibitors of TLR9-MyD88 association in cells, primary screen, cell-based, CHO, BLA complementation, fluorescence; hit rate 0.21% among 340,000; Toll-like receptor 9 (Homo sapiens) + Myeloid differentiation primary response protein …; CCF4 FRET ratio; inhibition, % at 4.98 µM;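 active = inhibition above the mean over all tested compounds plus 3 SD, cut at about 21% in these data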
NOD2 RIPK2 PPI = NOD2-RIPK2 binding disruptors in cells, primary screen, fluorescence, CHO cells, BLA complementation. inhibition, % at 4.98 µM. hit rate 0.38% among 360,000. CCF4 ratio; in the data active = inhibition above about 21%
TLR4-MyD88 BLA = inhibitors of TLR4-MyD88 association in cells, primary screen, cell-based, HeLa CL3-4, BLA complementation, FRET ratio; Toll-like receptor 4 (Homo sapiens) + Myeloid differentiation primary response protein …; HeLa CL3-4 TLR4/MyD88 BLA complementation; inhibition, % at 8.4 µM; hit rate 0.18% among 200,000; AID 861, 2007; in the data active = inhibition above about 25%
Large screens that a line does not name were inactive; ! = not active in a repeat.

Cn1nc(C(=O)NNC(=O)C(CCC(N)=O)NS(=O)(=O)c2ccc(Cl)cc2)c2ccccc2c1=O (stereo not drawn)	none (no result: TLR4-MyD88 BLA)
CCCN(CC(=O)Nc1cc(Cl)ccc1Cl)C(=O)c1ccc2n[nH]nc2c1	none (no result: TLR4-MyD88 BLA)
O=C(C[n+]1cc(-c2ccc(Cl)c(Cl)c2)n2c1CCC2)N1c2ccccc2Sc2ccccc21	ABHD5 PLIN5 PPI 34
O=C(Cn1sc2ccccc2c1=O)NC12CC3CC(CC(C3)C1)C2	ABHD5 PLIN5 PPI 59, TLR9-MyD88 block 21
COCc1cc(CN2CCCC(C(=O)Nc3ccc(-c4ccco4)cc3)C2)ccc1OC (stereo not drawn)	ABHD5 PLIN5 PPI 32 (no result: TLR4-MyD88 BLA)
COc1ccc(C(=O)/C=C/c2ccc(O)cc2)cc1	none
Cc1cc(NC(=O)CSCC(=O)OCc2nnc(-c3ccc(F)cc3)o2)no1	none (no result: TLR4-MyD88 BLA)
O=C1OC(c2ccccc2)(c2cc(Br)ccc2O)c2ccccc21 (stereo not drawn)	none (no result: TLR4-MyD88 BLA)
Cc1[nH]c(=O)c(C(=O)/C=C/c2ccccc2F)c2c1CCCC2	ABHD5 PLIN5 PPI 51, NOD2 RIPK2 PPI 23
NS(=O)(=O)c1ccc(CNC(=O)/C=C/c2ccco2)cc1	ABHD5 PLIN5 PPI 23 (no result: TLR4-MyD88 BLA)
Cc1cc(-c2ccccc2)nc2cc(C(=O)NCc3ccco3)nn12	ABHD5 PLIN5 PPI 23
Cc1occc1-c1nnc(SCC(=O)NCc2ccco2)n1CC(C)C	ABHD5 PLIN5 PPI 23
COc1cc2c(cc1OC)C(=Cc1ccc(N(C)C)cc1)C=C2	none (no result: TLR4-MyD88 BLA)
O=C(CSc1nc2scc(-c3ccco3)c2c(=O)n1-c1ccccc1)NCC1CCCO1 (stereo not drawn)	ABHD5 PLIN5 PPI 56
COc1ccc(S(=O)(=O)N2CCC(C(=O)N[C@H](C(=O)NC3CCCC3)C(C)C)CC2)cc1	none (no result: TLR4-MyD88 BLA)
CCOC(=O)c1ccc(NC(=O)Cn2nc(C)c3ccccc3c2=O)cc1	none (no result: TLR4-MyD88 BLA)
COc1ccc(C=CC(=O)c2c(OC)cc(OC)c(OC)c2O)cc1	ABHD5 PLIN5 PPI 23 (no result: TLR4-MyD88 BLA)
CCOc1ccc(CCN2C(=S)N([C@@H](Cc3ccc(O)cc3)CN3CCCC3CN3C(=S)NC[C@@H]3Cc3ccc(O)cc3)C[C@@H]2CC(C)C)cc1 (stereo partly drawn)	none (no result: TLR4-MyD88 BLA)
O=C(Nc1ccc(Cl)cc1)NC1CCCC1Cc1ccco1 (stereo not drawn)	ABHD5 PLIN5 PPI 49
COc1ccccc1C(CNC(=O)c1cccc(S(=O)(=O)N2c3ccccc3CC2C)c1)N(C)C (stereo not drawn)	ABHD5 PLIN5 PPI 23 (no result: TLR4-MyD88 BLA)
CN(C)C/C=C/C(=O)Nc1cccc(-c2c[nH]c3ncnc(Oc4ccc(NC(=O)CC(=O)Nc5ccc(F)cc5)cc4F)c23)c1	ABHD5 PLIN5 PPI 24 (no result: TLR4-MyD88 BLA)
Cc1cc(C(C)C)n2c(nc3ccccc32)c1C#N	none (no result: ABHD5 PLIN5 PPI, TLR9-MyD88 block, NOD2 RIPK2 PPI)
COc1ccc(O)c(CN2CCCC(N3CCc4ccccc4C3)C2)c1 (stereo not drawn)	none (no result: TLR4-MyD88 BLA)
CCCCn1c(N)c(N(CCOC)C(=O)c2ccc3c(c2)OCCO3)c(=O)[nH]c1=O	none (no result: TLR4-MyD88 BLA)
COc1ccc(C(=O)Nc2cc(C(=O)c3ccccc3)c(C)oc2=O)cc1	ABHD5 PLIN5 PPI 37
CCN(C(=O)COC(=O)CCC1CCCC1)c1c(N)n(Cc2ccccc2)c(=O)[nH]c1=O	none (no result: TLR4-MyD88 BLA)
COC(=O)c1ccc(CCc2cc(O)ccc2O)cc1	ABHD5 PLIN5 PPI 42 (no result: TLR4-MyD88 BLA)
O=C(COc1ccccc1C(=O)O)Nc1ccc(SC(F)F)cc1	TLR4-MyD88 BLA 25
COC(=O)[C@@]1(Cc2ccccc2)[C@@H]2C(=CC(=O)[C@H]2CC(=O)C(=O)N(C)C)CN1C(=O)c1ccccc1	ABHD5 PLIN5 PPI 31
CC(=O)Nc1cccc(Oc2ncnc3scc(-c4ccccc4)c23)c1	none
CCOC(=O)C1=C(Cc2ccc(F)cc2)C(=O)c2ccccc2C1=O	ABHD5 PLIN5 PPI 47, NOD2 RIPK2 PPI 30
COc1cccc(C=C2Cc3ccccc3C2=O)c1	ABHD5 PLIN5 PPI 23 (no result: TLR9-MyD88 block, TLR4-MyD88 BLA)
Cc1ccc2nc3c(cc2c1)CN(Cc1ccco1)C(=NCC1CCCO1)S3 (stereo not drawn)	none
CCOC(=O)C1(CCOc2ccccc2)CCN(CC(O)CO)CC1 (stereo not drawn)	none (no result: TLR4-MyD88 BLA)
COc1cc(C2CC(=O)C3=C(C2)Nc2ncnn2C3c2cccs2)cc(OC)c1OC (stereo not drawn)	none (no result: TLR9-MyD88 block, TLR4-MyD88 BLA)
COc1cccc(C(C)(O)c2nc(-c3cnn(C)c3)cs2)c1 (stereo not drawn)	none (no result: TLR9-MyD88 block, TLR4-MyD88 BLA)
Cc1cc(C)c2sc(NNC(=O)c3ccc(S(=O)(=O)N4CCc5ccccc5C4)cc3)nc2c1	ABHD5 PLIN5 PPI 30
C#CCOCCOCCOCCNc1nc(N2CCN(C(=O)[C@H](Cc3cc4ccccc4[nH]3)n3cc([C@@H](N)CC(C)C)nn3)CC2)nc(N2CCN(C(=O)[C@H](Cc3cc4ccccc4[nH]3)n3cc([C@@H](N)CC(C)C)nn3)CC2)n1	ABHD5 PLIN5 PPI 51
O=C(CCc1ccccc1)Nc1cccnc1Cl	none (no result: TLR4-MyD88 BLA)
CCOc1ccc(C(=O)CC(C(=O)O)N2CCN(Cc3ccccc3)CC2)cc1 (stereo not drawn)	ABHD5 PLIN5 PPI 95 (no result: TLR4-MyD88 BLA)
Cc1nn(C)c(Cl)c1C(=O)NCC(=O)Nc1ccc(C(C)C)cc1	none
O=C1/C(=C/c2ccc(N3CCOCC3)o2)SC(=Nc2ccccc2)N1CCc1c[nH]c2ccccc12	ABHD5 PLIN5 PPI 77, NOD2 RIPK2 PPI 47
Cc1ccc(C(=O)/C=C/C(=O)c2ccc(C)cc2)cc1	ABHD5 PLIN5 PPI 23
CCOc1ccc(C(=O)CC(C(=O)O)N2CCCCC2)cc1 (stereo not drawn)	ABHD5 PLIN5 PPI 85 (no result: TLR4-MyD88 BLA)
COc1ccc(-c2c[n+](CC(=O)N3c4ccccc4Sc4ccccc43)c3n2CCC3)cc1	none (no result: TLR4-MyD88 BLA)
COC(=O)CS(=O)(=O)c1nnc([C@H](Cc2ccccc2)NC(=O)OC(C)(C)C)o1	ABHD5 PLIN5 PPI 56, NOD2 RIPK2 PPI 46
COCCCNc1nc(CC(C)C)nc2c1nnn2Cc1ccccc1	none (no result: TLR4-MyD88 BLA)
O=C(C[n+]1cc(-c2ccc(Cl)cc2)n2c1CCC2)N1c2ccccc2Sc2ccccc21	ABHD5 PLIN5 PPI 23
COc1ccc2c(c1)c[n+](C)c1c3cc(OC)c(OC)cc3ccc21	ABHD5 PLIN5 PPI 22 (no result: TLR9-MyD88 block, TLR4-MyD88 BLA)
OCCOCCN1CCN(C2=Nc3ccccc3Sc3ccccc32)CC1	ABHD5 PLIN5 PPI 23! (no result: TLR4-MyD88 BLA)
Cc1cccc(C)c1OC(=O)CCN1C(=O)C2C3C=CC(C4CC34)C2C1=O (stereo not drawn)	none
CC(NC(=O)Cn1ncc(Cl)c(Cl)c1=O)C12CC3CC(CC(C3)C1)C2 (stereo not drawn)	TLR9-MyD88 block 23, NOD2 RIPK2 PPI 66
Cc1cc(C)c2nc(NNC(=O)c3ccc(S(=O)(=O)N4CCc5ccccc5C4)cc3)sc2c1	ABHD5 PLIN5 PPI 30
CCCCSc1nc(NCc2ccco2)c2c3c(sc2n1)COC(C)(C)C3	none
COc1ccc(C2C3=C(Nc4ncnn42)c2ccccc2CCC3)cc1 (stereo not drawn)	none
COc1cc(CC(=O)NC2CCCc3ccccc32)cc(OC)c1OC (stereo not drawn)	NOD2 RIPK2 PPI 92 (no result: TLR4-MyD88 BLA)
O=C(Oc1cc2oc(=O)cc(-c3ccccc3)c2cc1Cl)C1CCCCC1	NOD2 RIPK2 PPI 29
